Screens (PubChem)
Hits are enriched below; roughly 3.8% of the tested compounds scored in any of these assays.
Mot1-301 SUMO = yeast Mot1-301 growth rescue at high temperature, primary screen, SUMOylation pathway inhibitor project, S. cerevisiae, ATP luminescence, 38.5C. S. cerevisiae Mot1-301 growth rescue; percent above DMSO median, 100 means doubled. growth rescue, % at 18.8 µM. 320,000 tested, 1% active;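 active = every valid replicate shows activation above 250% relative to neutral control wells; inactive = the rest, any valid replicate at or below 250%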;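 also: OY570 slx delta 5 strain wells were the positive control but not used for scaling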
aDG glyco act = activators of alpha-DG glycosylation, primary screen, uHTS, Pro5-aDG cells, AlphaScreen | alpha-DG glycosylation AlphaScreen (IIH6); 0% Pro5, 100% B10-LARGE cell signal | activation, % at 10 µM | 360,000 tested, 0.22% active;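 active = activation of at least 8% versus controls, or a plate z-score of at least 8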;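 also: Pro5 are CHO cells carrying HIG-tagged alpha-DG that lacks glycosylation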
Cardio protect = cardioprotection against H2O2-induced cell death, primary screen, uHTS, H9c2 cells, ATPLite luminescence. H9c2 cardiomyocytes, H2O2 injury protection, 2 h. protection from H2O2 cell death, % at 20 µM. 360,000 tested, 0.63% active. AID 588492, 2011;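 active = compounds giving at least 50% protection of heart cells from peroxide-induced death in the single-dose screen, raw or plate-pattern-corrected value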;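 also: 0% = DMSO wells with peroxide and 100% = DMSO wells without peroxide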
MPTP block = mitochondrial permeability transition pore inhibitors, primary screen, biochemical, isolated mouse mitochondria, absorbance | Ca2+ swelling absorbance, 30 min | inhibition, % at 10 µM | 360,000 tested, 1.4% active;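 active = inhibition of 50% or more, scaled per plate between neutral and stimulator controls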;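 also: 0% = DMSO wells given calcium and 100% = 1 mM EGTA wells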
CR mimetic SO = reduction of superoxide in aged yeast, primary screen, HTS; AID 2690, 2010; S. cerevisiae aged cells, superoxide DHE fluorescence; stronger effect = lower value; superoxide response (% of plate mean), % at 10 µM; 330,000 tested, 0.18% active;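 active = superoxide response under a set limit, about three screen SD below normal, cut at about 65% in these data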;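 also: yeast aged for seven days with compound at 30 °C before DHE staining; 100% = average MFI of all compound-treated wells on the plate with controls excluded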
FAS-TE inh = FAS thioesterase domain inhibitors, primary screen, biochemical, fluorescence intensity, uHTS. inhibition, % at 15 µM. recombinant FAS-TE, OMFH fluorogenic substrate, fluorescence endpoint. Fatty acid synthase (Homo sapiens), P49327. 360,000 tested, 0.67% active. AID 602261, 2012;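 active = compounds whose normalised, plate-corrected inhibition of enzyme fluorescence in the single-dose primary screen is 50% or more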;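 also: 0% = DMSO with enzyme and 100% = substrate without enzyme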
FAS-TE conf = FAS thioesterase domain inhibitors, confirmation, biochemical, fluorescence intensity, single concentration; recombinant FAS-TE, OMFH fluorogenic substrate; 2,300 tested, 45% active; shares compounds with FAS-TE inh; inhibition, % at 15 µM; AID 624325, 2012;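 active = compounds inhibiting the enzyme by at least 50% at 15 µM in any one of the replicates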;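 also: 0% = enzyme with DMSO only and 100% = wells lacking enzyme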
* marks the source's active call; other numbers are inactive results.

What do the screens show for `Cc1c(OCc2nn[nH]n2)ccc2c(-c3ccccc3)cc(=O)oc12`?
Mot1-301 SUMO: 32; aDG glyco act: 0; Cardio protect: 22; MPTP block: 2; CR mimetic SO: 108; FAS-TE inh: 76*; FAS-TE conf: 86*

How did COC(=O)[C@]1(Cc2ccccc2)N[C@H](c2ccc(-c3cccc(Cl)c3)cc2)[C@@H]2C(=O)N(C)C(=O)[C@@H]21 do in these assays?
Mot1-301 SUMO: -1; aDG glyco act: 1; Cardio protect: 4; MPTP block: 2; CR mimetic SO: 100; FAS-TE inh: 91*; FAS-TE conf: 21

How did COc1ccc(S(=O)(=O)N2CCCCC2)cc1NC(=O)c1ccc2ccccc2n1 do in these assays?
Mot1-301 SUMO: -4; aDG glyco act: 0; Cardio protect: 0; MPTP block: 2; CR mimetic SO: 106; FAS-TE inh: 53*; FAS-TE conf: 7

What do the screens show for `CCn1cc([N+](=O)[O-])c(C(=O)N2N=C(c3ccccc3)CC2c2ccc([N+](=O)[O-])cc2)n1` (stereo not given)?
Mot1-301 SUMO: -3; aDG glyco act: 0; Cardio protect: 9; MPTP block: 3; CR mimetic SO: 87; FAS-TE inh: 63*; FAS-TE conf: 47*

What do the screens show for `O=C(/C=C/c1cccc([N+](=O)[O-])c1)NCCSCc1c(Cl)cccc1Cl`?
Mot1-301 SUMO: 18; aDG glyco act: 0; Cardio protect: -2; MPTP block: -9; CR mimetic SO: 117; FAS-TE inh: 65*; FAS-TE conf: 53*

What do the screens show for `Cc1cc(C)c(C#N)c(N2CCN(Cc3ccc4c(c3)OCO4)CC2)n1`?
Mot1-301 SUMO: 6; aDG glyco act: 0; Cardio protect: 6; MPTP block: 1; CR mimetic SO: 104; FAS-TE inh: 61*; FAS-TE conf: 26

How did Cc1c(C)c2ccc(OCC(=O)N[C@@H](Cc3ccccc3)C(=O)O)cc2oc1=O do in these assays?
Mot1-301 SUMO: -26; aDG glyco act: 0; Cardio protect: 0; MPTP block: -2; CR mimetic SO: 126; FAS-TE inh: 3

Results for CC(C)C1C(=O)N(Cc2cn(CCC3OCCCO3)nn2)CCS(=O)(=O)N1Cc1ccc(-c2ccc(Cl)nc2)cc1 (stereo not given) ?
aDG glyco act: 0; Cardio protect: 18; MPTP block: 1; FAS-TE inh: 10

What do the screens show for `CCN1C(=O)[C@@H]2[C@@H](c3ccc(-c4ccc(C(C)=O)cc4)c(OC)c3)N3CCC[C@@]3(C(=O)OC)[C@@H]2C1=O`?
Mot1-301 SUMO: 10; aDG glyco act: 0; Cardio protect: 0; MPTP block: 0; CR mimetic SO: 109; FAS-TE inh: -1

What do the screens show for `COc1cccc(-c2cc3nc4c(c(N5CCC6(CC5)OCCO6)n3n2)CCC4)c1`?
aDG glyco act: 0; Cardio protect: 12; MPTP block: 2; CR mimetic SO: 94; FAS-TE inh: 55*; FAS-TE conf: 26

What do the screens show for `CC1(C)SC(=S)N(/N=C/c2ccc(O)cc2)C1N(O)C(=O)Nc1ccc([N+](=O)[O-])cc1` (stereo not given)?
Mot1-301 SUMO: -13; aDG glyco act: 0; Cardio protect: -11; MPTP block: 3; CR mimetic SO: 108; FAS-TE inh: -243

Results for NC(c1ccncc1)c1ccc(Cl)cc1 (stereo not given) ?
aDG glyco act: 0; Cardio protect: 6; MPTP block: -2; FAS-TE inh: -8

Results for COc1cccc(OCCn2cc(C(=O)c3ccco3)c3ccccc32)c1 ?
Mot1-301 SUMO: 415; aDG glyco act: 1; Cardio protect: 14; MPTP block: 2; CR mimetic SO: 119; FAS-TE inh: 30
